Laboratory results published in PubChem BioAssay (NCI).
Compounds without any hit were thinned out: in the full panel of roughly 83,000, 20% have a hit.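 Single-concentration screen, 48 h exposure, 96-well plates. Endpoint: percent growth. Below 10 = active.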 Values without a mark were called inactive. Activity calls are given as the source filed them.

Assays:
Experiment in all cases: NCI-60 one-dose screen, 48 h (100 = growth as untreated, 0 = no growth, -100 = all killed)
Settings in all cases: 10 µM unless noted
EKVX NSCLC = test system: EKVX NSCLC
SN12C renal = test system: SN12C renal
UO-31 renal = test system: UO-31 renal
ACHN renal = test system: ACHN renal
CAKI-1 renal = test system: CAKI-1 renal
A498 renal = test system: A498 renal
CCRF-CEM leukemia = test system: CCRF-CEM leukemia
MOLT-4 leukemia = test system: MOLT-4 leukemia
TK-10 renal = test system: TK-10 renal

| SMILES | growth (EKVX NSCLC) | growth (SN12C renal) | growth (UO-31 renal) | growth (ACHN renal) | growth (CAKI-1 renal) | growth (A498 renal) | growth (CCRF-CEM leukemia) | growth (MOLT-4 leukemia) | growth (TK-10 renal) |
| --- | --- | --- | --- | --- | --- | --- | --- | --- | --- |
| COc1ccc(CC(=O)Nc2nn3c(-c4cc(C(F)(F)F)cc(C(F)(F)F)c4)nnc3s2)cc1 | 67.4% | 64.7% | 74% | 81.9% | 46.2% | 79.9% | 49.9% | 65.7% | – |
| O=C1c2cc3c(cc2-c2c1c1ccc(Cl)cc1c(=O)n2CCCNCCO)OCO3 | -65.3% (active) | -66.6% (active) | -81.7% (active) | -87.5% (active) | -80% (active) | -94.4% (active) | -24.9% (active) | -34.5% (active) | – |
| COc1cc(C(=O)/C=C/c2cccc(Nc3ccnc4cc(Cl)ccc34)c2)cc(OC)c1OC | 16.8% | -1.72% (active) | -87.9% (active) | -68.7% (active) | – | – | 2.7% (active) | -6.64% (active) | -39.5% (active) |
| Cc1n(Cc2ccc3ccccc3c2)cc[n+]1Cc1ccc2ccccc2c1 | 47% | 2.52% (active) | 81.5% | 80.1% | – | 31.2% | 24.1% | 11.3% | 23.5% |
| COc1ccc(C2=NN(C(C)=O)C(c3cccc(Nc4ccnc5cc(Cl)ccc45)c3)C2)cc1 (stereo not drawn) | 64.7% | 48.5% | 37.5% | 60.8% | – | 33.1% | 40.8% | 22.3% | 58.3% |
| COc1cc(C2=NN(C=O)C(c3cccc(Nc4ccnc5cc(Cl)ccc45)c3)C2)cc(OC)c1OC (stereo not drawn) | 79.3% | 77.2% | 68.7% | 86.2% | – | 62.5% | 53.9% | – | 87.9% |
| O=C(Nc1nc2c(C(F)(F)F)cccc2s1)c1cc(Cl)ccc1O | 11.1% | -4.79% (active) | -10.9% (active) | 5.28% (active) | – | -36.9% (active) | 10.7% | -8.05% (active) | 10.2% |
| CN1C(=O)C(C2=NN(C=O)C(c3ccc(F)cc3)C2)C(=O)N(C)C1=O (stereo not drawn) | 101% | 97.3% | 96.6% | 107% | – | 96.7% | 77.4% | 93.8% | 99.1% |
| COc1ccc(C(=O)/C=C/c2ccc(C)cc2)cc1OC | 93% | 75.7% | -12% (active) | 86.2% | – | 80.7% | 23.4% | – | 114% |
| Cc1sc2nc(NCc3ccccc3)[nH]c(=O)c2c1C | 70.3% | 68.5% | 74.6% | 84% | – | 48.9% | 58.9% | 44% | 67% |
| CCOC(=O)c1sc(NC(=O)COc2cccc(/C=C3\Cc4ccc(Cl)cc4C3=O)c2)nc1C | 107% | 105% | -17.4% (active) | 110% | 84.6% | – | 114% | 105% | 145% |
| CCN(CC)c1ccc(C(=C2C=CC(=[N+](CC)Cc3cccc(S(=O)(=O)O)c3)C=C2)c2ccc(N(CC)Cc3cccc(S(=O)(=O)O)c3)cc2)cc1 | 33.2% | 22.8% | 45.4% | 77.3% | – | 36% | 12.4% | 48% | 69.5% |
| Clc1ccc(C2=NN(c3ccc(Cl)cc3)C(c3cccc(Nc4ccnc5cc(Cl)ccc45)c3)C2)cc1 (stereo not drawn) | 74.3% | 77.7% | 50.7% | 88.7% | – | 89.3% | 88.5% | 56.7% | 95.2% |
| COc1ccc(C(=O)/C=C/c2cccc(Nc3ccnc4cc(Cl)ccc34)c2)cc1 | 50.9% | 25.7% | 6.64% (active) | 29.6% | – | 39.7% | 37.2% | 42.3% | -11% (active) |
| CCCCc1n(Cc2ccc3ccccc3c2)cc[n+]1Cc1ccc2ccccc2c1 | 14.4% | -22.3% (active) | 18.9% | 30% | – | 0.276% (active) | 6.82% (active) | -17.5% (active) | -10.4% (active) |
| c1ccc(-c2n(Cc3ccc4ccccc4c3)cc[n+]2Cc2ccc3ccccc3c2)cc1 | 3.5% (active) | -34.7% (active) | -16.6% (active) | 13.3% | – | -20.5% (active) | 6.85% (active) | -24.9% (active) | -69.8% (active) |

| SMILES | growth (EKVX NSCLC) | growth (SN12C renal) | growth (UO-31 renal) | growth (ACHN renal) | growth (CAKI-1 renal) | growth (A498 renal) | growth (CCRF-CEM leukemia) | growth (MOLT-4 leukemia) | growth (TK-10 renal) |
| --- | --- | --- | --- | --- | --- | --- | --- | --- | --- |
| CC(=O)N1N=C(c2ccc3c(c2)OCO3)CC1c1c(C)nn(-c2ccccc2)c1N(C)Cc1ccccc1 (stereo not drawn) | 72.9% | 72.9% | 51.9% | 81.3% | – | 67.4% | 69.5% | 41.9% | 80.9% |
| O=C(CNC(=O)c1cccc2ccccc12)Nc1ccccc1Cc1ccccc1 | 54.9% [5 µM] | 56.3% [5 µM] | 60.7% [5 µM] | 56.9% [5 µM] | – | 38.2% [5 µM] | 20.4% [5 µM] | 19.2% [5 µM] | 49.6% [5 µM] |
| COc1cc(NC(C)CCCN)c2nc(C)ccc2c1Oc1ccc(F)cc1 (stereo not drawn) | 75.1% | 69.9% | 45.4% | 84.6% | 75.9% | 60.4% | 78.2% | 63.1% | – |
| O=C(/C=C/c1cccc(Nc2ccnc3cc(Cl)ccc23)c1)c1ccc(Cl)cc1 | 60.3% | 37.6% | 30.1% | 51.1% | – | 44.1% | 24.4% | 24.1% | 49% |
| COc1ccc2c(=O)c(OC)c(-c3cc(OC)c(OC)c(OC)c3)oc2c1 | 109% | 77% | -82.5% (active) | 92.2% | – | 96.1% | 93.4% | 99.6% | 124% |
| OCCCc1n(Cc2ccc3ccccc3c2)c2ccccc2[n+]1Cc1ccc2ccccc2c1 | 47.6% | 8.7% (active) | 76.4% | 81.6% | – | 46% | 30.8% | 19.7% | 37.5% |
| COc1ccccc1-n1c(-c2ccc(O)cc2C)cn2c3c(=O)[nH]c(=O)n(C)c3nc12 | 98.7% | 75% | 74.2% | 74% | 79.4% | 80.2% | 106% | 81.4% | – |
| Cc1sc2nc(NCCc3cccs3)[nH]c(=O)c2c1C | 85.5% | 87.7% | 90% | 96.1% | – | 70.7% | 81.9% | 75.3% | 96.8% |
| CN1CCN(CCCCCN=c2cc3c(=O)n(CCCCCN4CCN(C)CC4)c(=O)c4c(NCCCCCN5CCN(C)CC5)cc5c(O)n(CCCCCN6CCN(C)CC6)c(=O)c2c5c4-3)CC1 | -11.4% (active) | 5.16% (active) | 115% | 88.5% | 102% | 95.6% | 13.9% | 25.2% | – |
| COc1cc(C2CC(C3C(=O)N(C)C(=O)N(C)C3=O)=NN2C=O)cc(OC)c1OC (stereo not drawn) | 100% | 94% | 101% | – | – | 95.1% | 82.8% | 92.7% | 87.4% |
| O=C(/C=C/c1ccc(C(F)(F)F)cc1)c1ccc(Nc2nc(NCCO)nc(NCCO)n2)cc1 | 79.5% | 65.7% | 44.2% | 83.7% | – | 82.1% | 7.48% (active) | 34.5% | 54.8% |
| CC(=O)N1N=C(c2ccc(Nc3nc(NCCO)nc(NCCO)n3)cc2)CC1c1ccc(Cl)cc1 (stereo not drawn) | 91.9% | 98.8% | 96.9% | 96.4% | – | 102% | 114% | 116% | 83.3% |
| O=C(CNC(=O)c1cccc2ccccc12)Nc1ccccc1Oc1cccc(O)c1 | 47.2% [5 µM] | 49% [5 µM] | 44.5% [5 µM] | 51% [5 µM] | – | – | 15.1% [5 µM] | 11.9% [5 µM] | 42% [5 µM] |
| CC(=O)N1N=C(c2ccc(Cl)cc2)CC1c1c(C)nn(-c2ccccc2)c1N(C)Cc1ccccc1 (stereo not drawn) | 76.4% | 63.2% | 50.2% | 90.9% | – | 71.6% | 73% | 44.4% | 88.5% |
| COc1cc(-c2nnc(-c3nc(-c4cc(OC)c(OC)c(OC)c4)n4ccccc34)o2)ccc1N | 8.84% (active) | 50.4% | 38.6% | 62.2% | 59.3% | 98.8% | 43% | 64.6% | – |
